In PubChem BioAssay (NCATS):
Inconclusive results are not listed. Calls of active or inactive are those of the source. Calls come from the whole dose curve; as a rule, active = well fitted curve in the direction sought with a large enough effect; inconclusive = small, poorly fitted or top-dose-only effect, or another doubt; inactive = no such curve, though single readings can be large; an effect the other way counts as inactive or inconclusive.

Columns and labels:
[1] = Quantitative High-Throughput drug screen in 47 multiple myeloma cell lines against the NCATS MIPE library collection: KMS12PE_JCRB cell viability assay (AID 1918972); note: nearly all actives have a fitted effect of over 30% in size; for viability: series mostly up to about 46 µM
How it was run: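 Relative luminescence from CellTiter-Glo served as the viability signal, referenced to DMSO-treated (100%) and cell-free medium (0%) controls. Treatment lasted 48 hours at 37C with 500 cells per well.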

[2] = Quantitative High-Throughput drug screen in 47 multiple myeloma cell lines against the NCATS MIPE library collection: KMS20_JCRB cell viability assay (AID 1918973); note: nearly all actives have a fitted effect of over 45% in size
How it was run: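 CellTiter-Glo ATP luminescence gave viability after 48 h compound treatment at 37C of 500 multiple myeloma cells per well. Normalisation used DMSO-only wells as 100% and media-only wells as 0% viability; primary qHTS of approved and investigational drugs.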

[3] = Quantitative High-Throughput drug screen in 47 multiple myeloma cell lines against the NCATS MIPE library collection: KMS26_JCRB cell viability assay (AID 1918975); note: nearly all actives have a fitted effect of over 45% in size
How it was run: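 Steps: seed 500 cells per well; pin-transfer MIPE 4.0 library; incubate 48 h at 37C, 5% CO2, humidified; add CellTiter-Glo, 5 min room temperature; read luminescence.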

[4] = Quantitative High-Throughput drug screen in 47 multiple myeloma cell lines against the NCATS MIPE library collection: MMM1_PLB cell viability assay (AID 1918976); note: nearly all actives have a fitted effect of over 35% in size
How it was run: (§1)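 Readout: median RLU from CellTiter-Glo after 5 min at room temperature. Preceding step was 48 h drug treatment of 500 cells/well at 37 °C, 5% CO2, with DMSO-only and media-only control wells.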

[5] = Quantitative High-Throughput drug screen in 47 multiple myeloma cell lines against the NCATS MIPE library collection: MOLP8_DSMZ cell viability assay (AID 1918977); note: nearly all actives have a fitted effect of over 45% in size
How it was run: as §1

[6] = Quantitative High-Throughput drug screen in 47 multiple myeloma cell lines against the NCATS MIPE library collection: NCIH929_DSMZ cell viability assay (AID 1918978); note: nearly all actives have a fitted effect of over 35% in size
How it was run: as §1

[7] = Quantitative High-Throughput drug screen in 47 multiple myeloma cell lines against the NCATS MIPE library collection: MM1S_ATCC cell viability assay (AID 1918980); note: nearly all actives have a fitted effect of over 45% in size
How it was run: as §1

[8] = Quantitative High-Throughput drug screen in 47 multiple myeloma cell lines against the NCATS MIPE library collection: OCIMY1_PLB cell viability assay (AID 1918979); note: nearly all actives have a fitted effect of over 35% in size; for viability: series mostly up to about 46 µM
How it was run: as §1

[9] = Quantitative High-Throughput drug screen in 47 multiple myeloma cell lines against the NCATS MIPE library collection: MM1R_ATCC cell viability assay (AID 1918981); note: nearly all actives have a fitted effect of over 35% in size
How it was run: as §1
Potency is the fitted concentration of half-maximal effect.

SMILES	Potency [1]	Potency [2]	Potency [3]	Potency [4]	Potency [5]	Potency [6]	Potency [7]	Potency [8]	Potency [9]
C1=CCOCc2cc(ccc2OCCN2CCCC2)Nc2nccc(n2)-c2cccc(c2)OCC1	2640 nM (active)	2350 nM (active)	4180 nM (active)	3320 nM (active)	2090 nM (active)	2350 nM (active)	2640 nM (active)		
CCn1nnc2c(N3CCOCC3)nc(-c3ccc(NC(=O)Nc4ccc(C(=O)N5CCN(C)CC5)cc4)cc3)nc21	46.9 nM (active)	23.5 nM (active)	41.8 nM (active)	33.2 nM (active)	3.7 nM (active)	6.6 nM (active)	33.2 nM (active)	5260 nM (active)	
N#CCNC(=O)c1ccc(-c2ccnc(Nc3ccc(N4CCOCC4)cc3)n2)cc1	5260 nM (active)	13200 nM (active)	18700 nM (active)	18700 nM (active)	11800 nM (active)	9350 nM (active)	18700 nM (active)	23500 nM (active)	
COc1cc2c(Oc3ccc(NC(=O)C4(C(=O)Nc5ccc(F)cc5)CC4)cc3F)ccnc2cc1OCCCN1CCOCC1	3720 nM (active)	1870 nM (active)	16600 nM (active)	18700 nM (active)		2960 nM (active)		14800 nM (active)	4180 nM (active)
COc1cc2c(Oc3ccc(-c4cnc(Nc5ccc(F)cc5)n(C)c4=O)cc3F)ccnc2cc1OCCCN1CCOCC1	1870 nM (active)	2960 nM (active)	18700 nM (active)	4690 nM (active)	18700 nM (active)	2640 nM (active)	9350 nM (active)		3720 nM (active)
CC1=C(CO)C(=O)O[C@@H]([C@@H](C)[C@H]2CC[C@H]3[C@@H]4C[C@H]5O[C@]56[C@@H](O)C=CC(=O)[C@]6(C)[C@@H]4CC[C@]23C)C1	inactive	148 nM (active)	235 nM (active)	833 nM (active)	132 nM (active)	166 nM (active)		118 nM (active)	132 nM (active)
O=C(c1cncc(Br)c1)N1CCC(N2CCCC2)CC1	inactive	inactive	inactive	inactive	inactive	inactive	inactive		
CC(=O)Nc1sc2c(c1-c1nc3ccccc3s1)CNC2	20900 nM (active)	16600 nM (active)	16600 nM (active)	14800 nM (active)	5900 nM (active)	16600 nM (active)	14800 nM (active)		18700 nM (active)
CN1CCN(Cc2ccc(NC(=O)Nc3ccc(Oc4cc(NC(=O)C5CC5)ncn4)cc3)cc2C(F)(F)F)CC1	inactive	132 nM (active)	418 nM (active)	372 nM (active)	332 nM (active)	132 nM (active)	332 nM (active)	1180 nM (active)	332 nM (active)
CC(C)C[C@H](NC(=O)CNC(=O)c1cc(Cl)ccc1Cl)B(O)O	74.3 nM (active)	132 nM (active)				37.2 nM (active)	41.8 nM (active)	66.2 nM (active)	41.8 nM (active)
Cc1ccc(CN2CCNCC2)cc1NC(=O)CNc1ccc(F)c(F)c1	inactive	inactive		16600 nM (active)		inactive	2640 nM (active)	inactive	26400 nM (active)
Cc1cc(Nc2ncnc3ccc(-c4ccc(CNCCS(C)(=O)=O)o4)cc23)ccc1Oc1ccn2ncnc2c1	5260 nM (active)	2090 nM (active)		3320 nM (active)	20900 nM (active)	4180 nM (active)	5900 nM (active)		20900 nM (active)
CC(C)c1cc(-c2n[nH]c(=O)n2-c2ccc3c(ccn3C)c2)c(O)cc1O	33.2 nM (active)	29.6 nM (active)	37.2 nM (active)			20.9 nM (active)	59 nM (active)	46.9 nM (active)	46.9 nM (active)
NC1(Cc2ccc(Cl)cc2)CCN(c2ncnc3[nH]ccc23)CC1	3720 nM (active)	3320 nM (active)		526 nM (active)	8330 nM (active)	935 nM (active)	1870 nM (active)		
COc1c(N2C[C@@H]3CCCN[C@H]3C2)c(F)cc2c(=O)c(C(=O)O)cn(C3CC3)c12	inactive	inactive		inactive		inactive			inactive
O=C(Nc1ncc(-c2cc(C(F)F)nn2-c2c(Cl)cccc2Cl)s1)C1CC1	372 nM (active)	469 nM (active)		2640 nM (active)	2090 nM (active)	2640 nM (active)	1480 nM (active)		1320 nM (active)
Nc1cccc(-c2cc3c(Oc4cccc(O)c4)ncnc3[nH]2)c1	inactive	18700 nM (active)				23500 nM (active)	3320 nM (active)	inactive	
c1ccc2c(CCNc3ccc(Nc4ccncc4)cc3)c[nH]c2c1	5260 nM (active)	10500 nM (active)		13200 nM (active)		20900 nM (active)	2960 nM (active)	inactive	3320 nM (active)
CN1c2cc(O)c(N=NC(N)=O)cc2CC1S(=O)(=O)O (stereo unspecified)	inactive	inactive	inactive		inactive	inactive			inactive
Nc1nc(Nc2ccc(S(N)(=O)=O)cc2)nn1C(=O)c1c(F)cccc1F	6620 nM (active)	4180 nM (active)	7430 nM (active)			4180 nM (active)	7430 nM (active)	13200 nM (active)	6620 nM (active)
Clc1cccc(-c2nnnn2Cc2cccnc2)c1Cl	inactive	inactive	inactive		inactive				inactive
Nc1ncnc2c1c(-c1cccc(OCc3ccccc3)c1)cn2C1CC(CN2CCCC2)C1 (stereo unspecified)	9350 nM (active)	132 nM (active)	4690 nM (active)		16600 nM (active)	83.3 nM (active)			1660 nM (active)
OCc1ccc(-c2ccc(-c3ccc(CO)s3)o2)s1	235 nM (active)	1870 nM (active)	11800 nM (active)		20900 nM (active)	2640 nM (active)	6620 nM (active)	23500 nM (active)	
CCc1c2c(nc3ccc(O)cc13)-c1cc3c(c(=O)n1C2)COC(=O)[C@]3(O)CC	187 nM (active)	118 nM (active)	2350 nM (active)		166 nM (active)	46.9 nM (active)	11.8 nM (active)	590 nM (active)	11.8 nM (active)
CC[C@@H]1C(=O)N(C)c2cnc(Nc3ccc(C(=O)NC4CCN(C)CC4)cc3OC)nc2N1C1CCCC1	1660 nM (active)	6620 nM (active)	3720 nM (active)		4690 nM (active)	2350 nM (active)	4180 nM (active)	469 nM (active)	1180 nM (active)
Cc1cn2cc(C(=O)N(C)CCO)cc(N[C@@H]3CCOc4cccc(C)c43)c2n1	inactive	inactive				inactive		inactive	inactive
Cc1cc(N2CCOCC2)cc2[nH]c(-c3c(NC[C@@H](O)c4cccc(Cl)c4)cc[nH]c3=O)nc12	7430 nM (active)	93.5 nM (active)			11800 nM (active)	52.6 nM (active)	187 nM (active)		187 nM (active)
CCN(CC)CCCCNc1ncc2cc(-c3cc(OC)cc(OC)c3)c(NC(=O)NC(C)(C)C)nc2n1	16600 nM (active)	7430 nM (active)				11800 nM (active)	20900 nM (active)	inactive	23500 nM (active)
